PTHR1 agonist: agonists of human PTHR1 parathyroid hormone receptor; Q03431; HEK293 GP2 PTHR1 cells, GloSensor cAMP luminescence, 1 h; Potency, µM (titrated, usually from 115 µM), inactives show at the top dose activation, most hits filed as activators; 410,000 compounds, 0.075% hits; note: potency is the fitted concentration of half-maximal effect; nearly all actives have a fitted effect of over 55% in size
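HEK-293-derived GP2 cells expressing PTHR1 and a GloSensor cAMP reporter, 3,000/well, plated overnight, given luciferin plus IBMX (each 0.5 mM as added) for 1 h at 37 °C, then compound for 1 h at 37 °C. Luminescence was read after 15 min at room temperature.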
GLP-1R inv ag: inverse agonists of human GLP-1 receptor. P43220. HEK293 GLP-1R CRE-luciferase, luminescence, 24 h; GLP-1R form is constitutively active. Potency, µM (doses to about 38.3 µM), without a hit: at the highest dose activity change, negative = inhibition, usual class: inhibitors. 410,000 compounds, 1.6% hits; note: potency is the fitted concentration of half-maximal effect; % is set by controls: 0 for no effect and ±100 for the full control effect; nearly all actives have a fitted effect of over 55% in size
Target sequence (P43220 whole entry, looked up): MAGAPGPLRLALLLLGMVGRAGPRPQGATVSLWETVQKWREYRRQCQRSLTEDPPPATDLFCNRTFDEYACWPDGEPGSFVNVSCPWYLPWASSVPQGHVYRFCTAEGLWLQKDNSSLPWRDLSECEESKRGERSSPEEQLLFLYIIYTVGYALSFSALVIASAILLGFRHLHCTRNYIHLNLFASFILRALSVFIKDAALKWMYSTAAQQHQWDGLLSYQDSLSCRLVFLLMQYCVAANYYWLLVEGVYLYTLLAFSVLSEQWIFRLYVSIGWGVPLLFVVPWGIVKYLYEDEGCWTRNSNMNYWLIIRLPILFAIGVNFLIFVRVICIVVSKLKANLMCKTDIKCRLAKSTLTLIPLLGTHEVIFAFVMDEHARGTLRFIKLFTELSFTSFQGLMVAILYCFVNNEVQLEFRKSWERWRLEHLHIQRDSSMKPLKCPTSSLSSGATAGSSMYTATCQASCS
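Luminescence readout: a drop in cAMP-driven luciferase signal flags inverse agonism at a constitutively active GLP-1R stably expressed in HEK293. Compound exposure lasted 24 hr at 37 deg C, 5% CO2.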
TSHR antag: antagonists of human thyroid stimulating hormone receptor. activity change, negative = inhibition, % at 11.5 µM. TSHR-expressing cells, TSH-stimulated cAMP HTRF, 2 h; hits give low values. AID 504810. 330,000 compounds, 0.2% hits;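 active = activity change below a set negative limit, meaning inhibition stronger than a set level, cut at about -70% in these data; inconclusive = activity change between two set negative limits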; note: % is set by controls: 0 for no effect and ±100 for the full control effect
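Freshly harvested TSHR cells receive pin-tooled compound, then EC80 TSH at 4nM final. After 2 hours at 37 deg C, antibody in lysis buffer and cAMP-d2 are added; 30 minutes at ambient temperature precede the HTRF read.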
GLP1R ag: GLP-1 receptor (human) agonism. Potency, µM (highest dose often 45.6 µM), for the others: at the highest dose activation, usual class: activators. 380,000 compounds, 0.007% hits. P43220. HEK293 GLP-1R CRE-luciferase, luminescence, 4-6 h; cells express a hypersensitive GLP-1R form. AID 624172; note: potency is the fitted concentration of half-maximal effect; % of control where 0% means no effect
HEK293 tox: cytotoxicity in counter-screen for GLP-1R inverse agonists; HEK293 cAMP-luciferase reporter cells, luminescence, 24 h; Potency, µM (series often up to 38.3 µM), for inactives: at the highest dose activity change, negative = inhibition, hits mostly inhibitors; 410,000 compounds, 0.13% hits; AID 624418;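 note: loss of luciferase light is scored as toxicity; potency is the fitted concentration of half-maximal effect; % is set by controls: 0 for no effect and ±100 for the full control effect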
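Here, cytotoxicity is scored as loss of luminescence. The MLSMR collection was tested on cells seeded in medium containing 10% Nu serum, with a 24 hr compound exposure preceded by 12 hours of culture.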
* marks the source's active call; other numbers are inactive results; i = inactive; u = inconclusive; x = not tested or not shown; [ ] = another dose, or the depositor's remark. Most compounds without a hit are left out; they make up all but 1.8% or so of the library. Unless noted, calls come from the whole dose curve; as a rule, active = well fitted curve in the direction sought with a large enough effect; inconclusive = small, poorly fitted or top-dose-only effect, or another doubt; inactive = no such curve, though single readings can be large; an effect the other way counts as inactive or inconclusive.

SMILES | PTHR1 agonist | GLP-1R inv ag | TSHR antag | GLP1R ag | HEK293 tox
CCOC(=O)c1oc2c(c1C)-c1nn(Cc3cccc(Cl)c3)cc1CC2 | -45% | -20% | x | x | 14%
O=C(NC(=O)N1CCN(c2cccc(Cl)c2)CC1)c1ccc(Cl)cc1 | -49% | 3.2µM* | -5 | -17% | 5%
O=C(CSc1ncc2c(n1)-c1ccccc1N(Cc1ccc(Cl)cc1)S2(=O)=O)c1ccc(Cl)cc1 | -2% | 5% | x | x | 6%
CCn1nc([N+](=O)[O-])c(C(C#N)c2nc3cc(C(F)(F)F)ccc3s2)c(Cl)c1=O (centres undefined) | -17%[57.5 µM] | 0% | -88* | -23% | 5µM*
Fc1cccc(NC(=S)NCc2ccccc2Cl)c1 | -21% | 10µM* | -5 | -1% | -92%
Cc1cc(O)c2c(C)c(CC(=O)N3CCN(C(=O)C4COc5ccccc5O4)CC3)c(=O)oc2c1 (centres undefined) | -43% | 6.3µM* | -10 | 0% | 12%
CCC(C)NC(=O)CCC(=O)N1Cc2ccccc2Oc2ncccc21 (centres undefined) | i | 3% | x | x | -1%
O=C(Nc1cc(Cl)cc(Cl)c1)c1cccc(OC(F)F)c1 | -31% | 13µM* | -37 | -4% | -26%
NC(=S)N/N=C1\CC(c2ccc3c(c2)OCCCO3)Oc2ccc(F)cc21 (centres undefined) | -21% | 13µM* | -5 | 24% | u
CCOc1ccccc1/C=N\Nc1cnn(Cc2ccccc2)c(=O)c1Cl | -8% | 7.9µM* | 7 | 13% | -22%
CN(C)CCNC(=O)c1ccc2c(=O)n(Cc3ccc(Cl)cc3)c(=S)[nH]c2c1 | -34% | 3.2µM* | -6 | 7% | u
CC1=Nc2cc(C(=O)NC(C)C)ccc2Sc2ccc(C)cc21 | -7% | u | x | x | -14%
Cn1c(SCc2ccccc2Cl)nc(=O)c2c1NC(=O)CC2c1cc(F)ccc1F (centres undefined) | -2% | -6% | x | x | -7%
COc1ccc(C(=O)Nc2cc(C)on2)c(OC)c1 | -37% | 12% | -8 | 6% | -2%
O=C(NCCc1c[nH]c2ccccc12)C(=O)c1c[nH]c2ccccc12 | -22% | 4.5µM* | 2 | -5% | -30%
CCOC(=O)C1(Cc2ccc(OC)cc2)CCN(C(=O)c2ccoc2C)CC1 | -42% | u | 4 | -6% | 1%
O=C(COCc1cc(-c2cccs2)on1)NCc1ccccc1Cl | i | u | x | x | 4%
CCN1CC(CN(C)Cc2nc(-c3ccc(OC)c4ccccc34)oc2C)CC1=O (centres undefined) | -2% | 10µM* | -1 | 15% | u
O=S(=O)(NC1c2cccc3cccc(c23)C1N1CCNCC1)c1ccccc1 (centres undefined) | i | 10µM* | -2 | 4% | -25%
O=C(/C(=C/c1ccc(Cl)cc1)c1nc2ccccc2[nH]1)c1cccs1 | -94% | 4.5µM* | 16 | -8% | u
CC(=O)Nc1ccc(NS(=O)(=O)c2c(C(=O)N3CCCCCC3)c(C)n(C)c2C)cc1 | i | 5% | x | x | 2%
O=C(Nc1ccc(F)c(Cl)c1)C1Cc2ccccc2CN1S(=O)(=O)c1ccc(F)cc1 (centres undefined) | -29% | 10µM* | x | x | -5%
CCOc1cccc(-c2nc3ccccc3c(=O)o2)c1 | i | 7% | x | x | 7%
COc1ccc(NC(=O)c2oc3ccccc3c2NC(=O)c2cc(C)cc(C)c2)c(OC)c1 | i | -6% | x | -1% | 3%
CCc1cc2c(COC(=O)c3cc(S(=O)(=O)N4CCOCC4)ccc3F)cc(=O)oc2cc1O | -35% | -17% | -18 | 29% | 195%
SMILES | PTHR1 agonist | GLP-1R inv ag | TSHR antag | GLP1R ag | HEK293 tox
O=C(Nc1ccc(S(=O)(=O)N2CCCCC2)cc1)C1CCN(C(=O)c2ccco2)CC1 | -45% | u | -20 | 6% | 1%
CC(CCc1ccc2c(c1)OCO2)NN (centres undefined) | x | x | x | -7% | x
O=C(COc1ccc(Cl)cc1)OCc1cc(=O)n2nc(C3CCCCC3)sc2n1 | -6% | 20% | x | x | 5%
COc1ccc(-c2cc3ccccc3n2CC(O)CNCCO)cc1 (centres undefined) | -6%[57.5 µM] | 2.8µM* | -16 | -6% | -12%
Cc1ccc(S(=O)(=O)c2nc(-c3cccs3)oc2SCc2ccc(F)cc2)cc1 | -24% | u | x | x | -15%
O=C(/C=C/c1cccc2ccccc12)c1ccncc1 | -94% | 8.9µM* | -15 | -35% | u
COc1cc(NC(=S)N2CCN(C/C=C/c3ccccc3)CC2)cc(OC)c1 | i | u | 9 | 0% | 7%
Cc1cccn2cc(CSc3nnc(Nc4ccc(C(C)C)cc4)s3)nc12 | -17% | 10µM* | -5 | 5% | -11%
Cc1ccc(C23CC4CC(CC(C(=O)N5CCN(C)CC5)(C4)C2)C3)cc1 | i | 8.9µM* | -4 | 9% | 12%
COc1ccccc1NC(=O)CSc1oc(-c2ccc(F)cc2)nc1S(=O)(=O)c1ccc(Br)cc1 | i | -3% | x | x | 1%
CSc1ccc(/C=N/n2c(C3CCCCC3)n[nH]c2=S)cc1 | i | u | -2 | 20% | 0%
CC(C)c1ccccc1-n1c(SCC(=O)c2ccc3c(c2)NC(=O)CO3)nc2ccccc2c1=O | -5% | 10µM* | 7 | 14% | 14%
CCOC(=O)c1nnn(-c2nonc2N)c1COc1cc(C)c(Cl)c(C)c1 | i | 8.9µM* | -17 | 0% | -11%
NC1(c2ccc(-c3nc4ccn5c(=O)[nH]nc5c4cc3-c3ccccc3)cc2)CCC1 | x | x | x | 10% | x
O=C(Nc1cccc(Cl)c1)Nc1cccc(C(=O)O)c1 | -30% | u | -1 | -4% | -6%
Cc1ccc(C(C)C)cc1OCCOCCN1CCCC1 | i | 7.9µM* | 4 | -2% | -8%
C[C@]12C=CC(=O)C=C1[C@@H](F)C[C@@H]1[C@@H]2[C@@H](O)C[C@@]2(C)[C@H]1CC[C@]2(O)C(=O)CO | x | x | x | -6% | x
O=C1c2ccccc2C2=Nc3ccccc3SC(c3cccc(F)c3)C12 (centres undefined) | -25% | u | 30 | -5% | 7.9µM*
Cc1ccc(S(=O)(=O)c2nc(-c3ccco3)oc2SC(C)c2ccccc2)cc1 (centres undefined) | -9% | u | x | x | 0%
COc1cc2ccccc2cc1C(=O)N1CCN(c2nc3c(C)cc(C)cc3s2)CC1 | -32% | u | x | x | -7%
Cc1ccccc1N(C(=O)Cn1nnc(-c2cccs2)n1)C(C(=O)NCCC(C)C)c1ccco1 (centres undefined) | u | 5.6µM* | -9 | -6% | 6%
